Inconclusive results are not listed. A call without a number means that no potency is given here. The source made the active and inactive calls. Calls come from the whole dose curve; as a rule, active = well fitted cell-killing curve with a large enough effect; inconclusive = small, poorly fitted or top-dose-only effect, or effect the other way; inactive = flat fitted curve, though single readings scatter.
Legend:
Assay in all cases: Primary qHTS to identify gynecologic anti-cancer compounds using libraries of approved drugs and bioactive compounds (AID 1345084); note: nearly all actives have a fitted effect of over 55% in size
C33A = details: Gynecologic cancer cell panel viability, ATPlite luminescence, 48 h; series mostly up to 57.5 µM
Procedure, shortened: (§1)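 Cells, 1,000 per well, plated 16 h, then exposed 48 h at 37 C to compounds. Viability by ATPlite luminescence after 15 min at room temperature.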

CAOV3 = details: Gynecologic cancer cell panel viability, ATPlite luminescence, 48 h; series mostly up to 57.5 µM
Procedure, shortened: as §1

CASKI = details: Gynecologic cancer cell panel viability, ATPlite luminescence, 48 h; series mostly up to 57.5 µM
Procedure, shortened: as §1

Es-2 = details: Gynecologic cancer cell panel viability, ATPlite luminescence, 48 h; series mostly up to 57.5 µM
Procedure, shortened: as §1

HeLa = details: Gynecologic cancer cell panel viability, ATPlite luminescence, 48 h; series mostly up to 57.5 µM
Procedure, shortened: as §1

Hek293T = details: Gynecologic cancer cell panel viability, ATPlite luminescence, 48 h, control line for the selectivity index; series mostly up to 57.5 µM
Procedure, shortened: as §1

JEG-3 = details: Gynecologic cancer cell panel viability, ATPlite luminescence, 48 h; series mostly up to 57.5 µM
Procedure, shortened: as §1

OV90 = details: Gynecologic cancer cell panel viability, ATPlite luminescence, 48 h; series mostly up to 57.5 µM
Procedure, shortened: as §1
Potency is the fitted concentration of half-maximal effect.

SMILES	Potency (C33A)	Potency (CAOV3)	Potency (CASKI)	Potency (Es-2)	Potency (HeLa)	Potency (Hek293T)	Potency (JEG-3)	Potency (OV90)
Cc1cccc(-c2[nH]ncc2-c2ccc(F)c(-c3cnn(CCO)c3)c2)n1	inactive	inactive	inactive	inactive	inactive	inactive	inactive	inactive
COc1c2c(c(C)c3c1C(=O)OC3)O[C@@]1(C)C[C@@H](OC(C)=O)[C@]34O[C@](OC)(CC[C@]3(C)[C@H]1C2)OC4(C)C	inactive	inactive	inactive	inactive	inactive	inactive	inactive	inactive
CC(C)(Cc1ccccc1)NCC(O)c1ccc(O)c(NS(C)(=O)=O)c1 (stereo not given)	inactive	inactive	inactive	inactive	inactive	inactive	inactive	inactive
Cc1ccc(C(C)C)c(O[C@@H]2O[C@H](CO)[C@@H](O)[C@H](O)[C@H]2O)c1	inactive	inactive	inactive	inactive	inactive	inactive	inactive	inactive
CC(C)(C)c1ccc(C(=O)Nc2cn3cc(-n4ccnc4)ccc3n2)cc1	inactive	inactive	inactive	inactive	inactive	inactive	inactive	inactive
O=C(NCC(=O)N1CCCC1)Nc1ccc2cnccc2c1	inactive	inactive	inactive	inactive	inactive	inactive	inactive	inactive
CCNC(=O)N1CCCN(c2ccc(C(=O)NCCc3ccc(Cl)cc3Cl)cc2NC(=O)c2cccc(Cl)c2)CC1	inactive	inactive	inactive	inactive	inactive	inactive	inactive	inactive
CCC/C=C\C=C/CCc1cc(O)c([C@@H]2O[C@H](CO)[C@@H](O)[C@H](O)[C@H]2O)c(O)c1C(=O)OC	inactive	inactive	inactive	inactive	inactive	inactive	inactive	inactive
CCC(C)C(=O)O[C@H]1[C@@H](OC(=O)c2ccoc2)C[C@](C)(O)[C@]23OC(C)(C)[C@H](C[C@H](OC(=O)c4ccoc4)[C@]12COC(C)=O)[C@H]3OC(C)=O (stereo not given in full)	inactive	inactive	inactive	inactive	inactive	inactive	inactive	inactive
CC(=O)OC[C@]12[C@H](OC(C)=O)C(=O)[C@@H]3[C@@H](O)[C@@]14O[C@@]3(C)COC(=O)c1cccnc1[C@@H](C)[C@H](C)C(=O)O[C@@H]([C@H](O)[C@@H]2OC(C)=O)[C@]4(C)O	inactive	inactive	inactive	inactive	inactive	inactive	inactive	inactive
O=[N+]([O-])c1cn2c(n1)OC[C@@H](OCc1ccc(-c3ccc(OC(F)(F)F)cc3)nc1)C2	inactive	inactive	inactive	inactive	inactive	inactive	inactive	inactive
CC(=O)O[C@@H]1CC[C@@]2(C)C(CC[C@]3(C)C2[C@H](O)C=C2[C@H]4[C@@H](C)[C@H](C)CC[C@]4(C)CC[C@]23C)[C@@]1(C)C(=O)O (stereo not given in full)	inactive	inactive	inactive	inactive	inactive	inactive	inactive	inactive
COC1=CC(=O)O/C1=C(/OC)[C@@H]1O[C@H]1c1ccccc1	inactive	inactive	inactive	inactive	inactive	inactive	inactive	inactive
C=C1CC[C@@H]2[C@](C)(CO)[C@H](O)CC[C@@]2(C)[C@@H]1/C=C/C1=CCOC1=O	inactive	inactive	inactive	inactive	inactive	inactive	inactive	inactive
COc1ccc(S(=O)(=O)Nc2c(C)cc(C)cc2C)cc1	inactive	inactive	inactive	inactive	inactive	inactive	inactive	inactive
CCCC(CCC)C(=O)NCc1ccc2c(cnn2-c2ccccc2OC)c1	inactive	inactive	inactive	inactive	inactive	inactive	inactive	inactive
C#CCCCn1cc(-c2cccc3c2N[C@H](C)CC(=O)N3)cn1	inactive	inactive	inactive	inactive	891 nM (active)	inactive	inactive	inactive
CC(C)Nc1nc(Nc2ccccc2)nc(-c2ccccc2)n1	inactive	inactive	inactive	inactive	inactive	inactive	inactive	inactive
O=C(Nc1ccc2[nH]c(=O)oc2c1)C(=O)N1CCC(Cc2ccc(F)cc2)CC1	inactive	inactive	inactive	inactive	inactive	inactive	inactive	inactive
O=C(c1ccc(F)cc1)N1CCCC(c2nc(-c3ccc(F)cc3)no2)C1 (stereo not given)	inactive	inactive	inactive	inactive	inactive	inactive	inactive	inactive

SMILES	Potency (C33A)	Potency (CAOV3)	Potency (CASKI)	Potency (Es-2)	Potency (HeLa)	Potency (Hek293T)	Potency (JEG-3)	Potency (OV90)
C/C=C/C=C/c1cc2c(C=O)c(O)c(CC=C(C)C)cc2o1	inactive	inactive	inactive	inactive	inactive	inactive	inactive	inactive
NC(=O)c1nc(Nc2ccccc2)sc1NC(=O)C1CCCCC1	inactive	inactive	inactive	inactive	inactive	inactive	inactive	inactive
Cc1cc(-c2cc(OC(=O)c3ccccc3)ccc2Cl)cc2nnc(Nc3ccc(OCCN4CCCC4)cc3)nc12	inactive	inactive	inactive	inactive	inactive	inactive	inactive	inactive
COc1cc(CCc2ccc(OCC=C(C)C)cc2)cc(OC)c1OC	inactive	inactive	inactive	inactive	inactive	inactive	inactive	inactive
C[C@@H](NC(=O)[C@H](O)c1cc(F)cc(F)c1)C(=O)N[C@@H]1C(=O)N(C)c2ccccc2-c2ccccc21	inactive	inactive	inactive	inactive	inactive	inactive	inactive	inactive
CN1CC[C@@H](c2c(O)cc(O)c3c(=O)cc(-c4ccc(C(F)(F)F)cc4Cl)oc23)[C@@H]1CO	inactive	inactive	inactive	inactive	inactive	inactive	inactive	inactive
C=CCc1ccc(OC(C)Cc2ccc(OC)c(OC)c2)c(OC)c1 (stereo not given)	inactive	inactive	inactive	inactive	inactive	inactive	inactive	inactive
COc1ccc(-c2c(C)nn3c(NCCN4CCOCC4)cc(C)nc23)cc1OC	inactive	inactive	inactive	inactive	inactive	inactive	inactive	inactive
CCCCCCOC(=O)/N=C(\N)c1ccc(NCc2nc3cc(C(=O)N(CCC(=O)OCC)c4ccccn4)ccc3n2C)cc1	inactive	inactive	inactive	inactive	inactive	inactive	inactive	inactive
CCOc1cccc(NC(=O)c2ccc(N3CCCC3)c(C(F)(F)F)c2)c1	inactive	inactive	inactive	inactive	inactive	inactive	inactive	inactive
O=c1[nH]c2ccc(C#CCN3CCC(Cc4ccccc4)CC3)cc2[nH]1	inactive	inactive	inactive	inactive	inactive	inactive	inactive	inactive
C=C1C(=O)OC2CC(C)C(CCC(C)=O)=CCC12 (stereo not given)	inactive	inactive	inactive	inactive	inactive	inactive	inactive	inactive
O=C(COc1ccc2ccccc2c1Br)Nc1cccnc1	inactive	inactive	inactive	inactive	inactive	inactive	inactive	inactive
CC(C)(C)OC(=O)c1ncn2c1C(C)(C)Nc1ccccc1-2	inactive	inactive	inactive	inactive	inactive	inactive	inactive	inactive
CC[C@H]1OC(=O)[C@H](C)[C@@H](O[C@H]2C[C@@](C)(OC)[C@@H](O)[C@H](C)O2)[C@H](C)[C@@H](O[C@H]2O[C@H](C)C[C@H](N(C)C)[C@H]2O)[C@](C)(O)C[C@@H](C)C(=O)[C@H](C)[C@@H](O)[C@]1(C)O	inactive	inactive	inactive	inactive	inactive	inactive	inactive	inactive
C/C=C/C=C/C=C/C(=O)O[C@@H]1C=C(CO)C(O)(C(=O)OC)[C@@]2(C)CCCC(C)(C)C12 (stereo not given in full)	inactive	inactive	inactive	inactive	inactive	inactive	inactive	inactive
CNC(=O)c1cc(Oc2ccc(NC(=O)c3cccc(C(F)(F)F)c3)cc2)ccn1	inactive	inactive	inactive	inactive	inactive	inactive	inactive	inactive
CNCCCC1(c2ccccc2)OC(C)(C)c2ccccc21 (stereo not given)	inactive	inactive	inactive	inactive	inactive	inactive	inactive	inactive
O=C(Nc1nnc(-c2ccc3c(c2)OCCO3)o1)C1CCCCC1	inactive	inactive	inactive	inactive	inactive	inactive	inactive	inactive
C=C1C(=O)OC2C1CCC1(C)C(O)CCC(=C)C21 (stereo not given)	inactive	inactive	inactive	inactive	inactive	inactive	inactive	inactive

— PubChem BioAssay (NCATS)
